# Results reported in paper PMC13541613, “GHT-SELEX demonstrates unexpectedly high intrinsic sequence specificity and complex DNA binding of many human transcription factors”.
# Legend:
# Test in all cases: HT-SELEX; 20 mM HEPES pH 7, 140 mM KCl, 5 mM NaCl, 1 mM K2HPO4, 2 mM MgSO4, 100 uM EGTA, ZnSO4, 0.1% Tween20; room temperature, 1 h; high values mean tight binding
# Conditions in all cases: protein: ivt; tags: eGFP (N-terminal); dsDNA, one strand shown
# [1] = biological target: ZNF721 full-length (Homo sapiens, UniProt Q8TF20-2 1-923)
# Chain of ZNF721 full-length (Q8TF20 other isoform, or with tags, fused parts or gaps): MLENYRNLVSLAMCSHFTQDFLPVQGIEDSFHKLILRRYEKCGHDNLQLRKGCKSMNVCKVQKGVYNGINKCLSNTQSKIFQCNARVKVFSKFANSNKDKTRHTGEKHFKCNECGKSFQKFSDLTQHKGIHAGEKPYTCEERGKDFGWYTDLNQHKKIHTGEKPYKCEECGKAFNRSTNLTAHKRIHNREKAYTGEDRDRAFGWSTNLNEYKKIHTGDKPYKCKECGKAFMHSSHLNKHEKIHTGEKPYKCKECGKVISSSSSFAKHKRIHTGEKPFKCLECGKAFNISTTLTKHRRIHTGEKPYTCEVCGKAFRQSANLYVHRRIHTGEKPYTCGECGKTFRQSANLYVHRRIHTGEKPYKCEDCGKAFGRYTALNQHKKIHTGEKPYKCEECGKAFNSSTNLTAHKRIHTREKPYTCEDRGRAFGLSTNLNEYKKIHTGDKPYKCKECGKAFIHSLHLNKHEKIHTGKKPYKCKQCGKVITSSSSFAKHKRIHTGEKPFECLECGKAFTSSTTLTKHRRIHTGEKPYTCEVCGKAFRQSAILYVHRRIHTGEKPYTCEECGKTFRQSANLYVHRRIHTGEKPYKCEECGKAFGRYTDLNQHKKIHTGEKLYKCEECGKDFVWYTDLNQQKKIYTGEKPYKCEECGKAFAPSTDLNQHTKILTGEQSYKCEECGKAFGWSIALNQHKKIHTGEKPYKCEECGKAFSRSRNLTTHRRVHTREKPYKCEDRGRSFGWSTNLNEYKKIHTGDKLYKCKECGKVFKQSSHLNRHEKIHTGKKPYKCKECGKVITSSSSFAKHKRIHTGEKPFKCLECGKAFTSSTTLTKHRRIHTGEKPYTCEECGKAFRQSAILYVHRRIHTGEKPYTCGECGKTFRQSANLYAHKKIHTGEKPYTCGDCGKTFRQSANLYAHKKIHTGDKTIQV
# Summary of the method: (§1)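 The binding signal is a relative k-mer count in selected reads, and higher values mean tighter binding. To obtain these reads, bead-bound tagged transcription factor (full-length or DNA-binding-domain fragment, produced in HEK293 lysate or cell-free extract) was mixed with a randomized 40-base DNA library for 1 h at room temperature in low-stringency HEPES/KCl buffer with Tween20. Bound DNA was recovered by washing and heat elution, PCR-amplified through successive cycles and sequenced on Illumina (~3 million 60 bp reads per sample).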
# [2] = biological target: ZNF721 DBD1 (Homo sapiens, UniProt Q8TF20-2 29-461)
# Chain of ZNF721 DBD1 (Q8TF20 17-449): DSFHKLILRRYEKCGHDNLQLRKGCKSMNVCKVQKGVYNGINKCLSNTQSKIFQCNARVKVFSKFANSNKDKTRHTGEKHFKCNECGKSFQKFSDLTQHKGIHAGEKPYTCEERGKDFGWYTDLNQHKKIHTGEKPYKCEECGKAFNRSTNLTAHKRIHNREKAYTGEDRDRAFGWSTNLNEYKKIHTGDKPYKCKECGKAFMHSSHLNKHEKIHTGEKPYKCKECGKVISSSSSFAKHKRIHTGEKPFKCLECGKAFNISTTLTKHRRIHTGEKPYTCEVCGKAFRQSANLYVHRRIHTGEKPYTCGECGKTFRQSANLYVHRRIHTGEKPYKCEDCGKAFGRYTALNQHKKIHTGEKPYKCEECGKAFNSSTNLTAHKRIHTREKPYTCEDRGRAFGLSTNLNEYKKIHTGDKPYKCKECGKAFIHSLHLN
# Summary of the method: as §1
# [3] = biological target: ZNF721 DBD2 (Homo sapiens, UniProt Q8TF20-2 395-923)
# Chain of ZNF721 DBD2 (Q8TF20 383-911): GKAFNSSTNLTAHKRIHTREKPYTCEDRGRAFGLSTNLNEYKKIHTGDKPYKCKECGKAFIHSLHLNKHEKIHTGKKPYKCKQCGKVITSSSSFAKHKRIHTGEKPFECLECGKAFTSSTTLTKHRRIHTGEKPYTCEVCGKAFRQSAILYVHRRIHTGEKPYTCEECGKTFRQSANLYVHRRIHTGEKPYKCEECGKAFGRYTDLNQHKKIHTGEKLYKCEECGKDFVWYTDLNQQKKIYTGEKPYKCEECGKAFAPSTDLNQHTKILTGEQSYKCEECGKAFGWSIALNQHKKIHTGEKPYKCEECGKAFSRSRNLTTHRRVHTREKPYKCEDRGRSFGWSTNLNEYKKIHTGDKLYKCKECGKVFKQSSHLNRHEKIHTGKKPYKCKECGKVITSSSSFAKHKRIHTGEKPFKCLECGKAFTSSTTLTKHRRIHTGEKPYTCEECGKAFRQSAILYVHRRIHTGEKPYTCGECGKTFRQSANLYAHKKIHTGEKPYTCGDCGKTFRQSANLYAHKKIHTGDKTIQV
# Summary of the method: as §1
sequence,measurement,setting,value
CCCCACCCCA,binding signal,[1],0.297 relative 10-mer count
same,binding signal,[2],0.0112 relative 10-mer count
same,binding signal,[3],0.00288 relative 10-mer count
CCCACCACAC,binding signal,[1],0.155 relative 10-mer count
same,binding signal,[2],0.00583 relative 10-mer count
same,binding signal,[3],0.00947 relative 10-mer count
CGCCCACCCC,binding signal,[1],0.23 relative 10-mer count
same,binding signal,[2],0.00913 relative 10-mer count
same,binding signal,[3],0.00252 relative 10-mer count
AAAAAAAGCA,binding signal,[1],0.612 relative 10-mer count
same,binding signal,[2],0.037 relative 10-mer count
same,binding signal,[3],0.246 relative 10-mer count
CTCCCCACCA,binding signal,[1],0.115 relative 10-mer count
same,binding signal,[2],0.00596 relative 10-mer count
same,binding signal,[3],0.00587 relative 10-mer count
ACACTTCATA,binding signal,[1],0.548 relative 10-mer count
same,binding signal,[2],0.649 relative 10-mer count
same,binding signal,[3],0.00144 relative 10-mer count
AACCCCACCC,binding signal,[1],0.141 relative 10-mer count
same,binding signal,[2],0.00294 relative 10-mer count
same,binding signal,[3],0.00156 relative 10-mer count
GCCCCCCTCC,binding signal,[1],0.128 relative 10-mer count
same,binding signal,[2],0.00527 relative 10-mer count
same,binding signal,[3],0.00264 relative 10-mer count
CCCACCCCAA,binding signal,[1],0.151 relative 10-mer count
same,binding signal,[2],0.00642 relative 10-mer count
same,binding signal,[3],0.00575 relative 10-mer count
CGCTTCATAC,binding signal,[1],0.265 relative 10-mer count
same,binding signal,[2],0.363 relative 10-mer count
same,binding signal,[3],0.0012 relative 10-mer count
CCGCCTCCCC,binding signal,[1],0.155 relative 10-mer count
same,binding signal,[2],0.00798 relative 10-mer count
same,binding signal,[3],0.00204 relative 10-mer count
CCCCTCACCC,binding signal,[1],0.187 relative 10-mer count
same,binding signal,[2],0.00711 relative 10-mer count
same,binding signal,[3],0.00503 relative 10-mer count
CCGCCCACCA,binding signal,[1],0.143 relative 10-mer count
same,binding signal,[2],0.00477 relative 10-mer count
same,binding signal,[3],0.00156 relative 10-mer count
CACCCCTCCC,binding signal,[1],0.181 relative 10-mer count
same,binding signal,[2],0.00826 relative 10-mer count
same,binding signal,[3],0.00336 relative 10-mer count
AGCGTACCCA,binding signal,[1],0.188 relative 10-mer count
same,binding signal,[2],0.0311 relative 10-mer count
same,binding signal,[3],0.162 relative 10-mer count
CCTACCCCCC,binding signal,[1],0.127 relative 10-mer count
same,binding signal,[2],0.00555 relative 10-mer count
same,binding signal,[3],0.00707 relative 10-mer count
CCCACCCCCG,binding signal,[1],0.214 relative 10-mer count
same,binding signal,[2],0.00771 relative 10-mer count
same,binding signal,[3],0.00264 relative 10-mer count
CCCCGCCTCC,binding signal,[1],0.175 relative 10-mer count
same,binding signal,[2],0.00738 relative 10-mer count
same,binding signal,[3],0.00216 relative 10-mer count
CACCACCCCA,binding signal,[1],0.222 relative 10-mer count
same,binding signal,[2],0.00803 relative 10-mer count
same,binding signal,[3],0.00683 relative 10-mer count
CCCTACCACC,binding signal,[1],0.104 relative 10-mer count
same,binding signal,[2],0.00578 relative 10-mer count
same,binding signal,[3],0.0144 relative 10-mer count
TCCCCCACCA,binding signal,[1],0.114 relative 10-mer count
same,binding signal,[2],0.00527 relative 10-mer count
same,binding signal,[3],0.00407 relative 10-mer count
AGCCCCACCC,binding signal,[1],0.106 relative 10-mer count
same,binding signal,[2],0.00312 relative 10-mer count
same,binding signal,[3],0.00959 relative 10-mer count
CACCCCACCA,binding signal,[1],0.182 relative 10-mer count
same,binding signal,[2],0.00725 relative 10-mer count
same,binding signal,[3],0.00587 relative 10-mer count
GCCCCACCCC,binding signal,[1],0.216 relative 10-mer count
same,binding signal,[2],0.00775 relative 10-mer count
same,binding signal,[3],0.00599 relative 10-mer count
CCCCCCACGC,binding signal,[1],0.139 relative 10-mer count
same,binding signal,[2],0.00404 relative 10-mer count
same,binding signal,[3],0.00324 relative 10-mer count
CTCCCCTCCC,binding signal,[1],0.135 relative 10-mer count
same,binding signal,[2],0.00693 relative 10-mer count
same,binding signal,[3],0.00455 relative 10-mer count
CCCCCAACCC,binding signal,[1],0.233 relative 10-mer count
same,binding signal,[2],0.00775 relative 10-mer count
same,binding signal,[3],0.00168 relative 10-mer count
TGTGTATGAA,binding signal,[1],0.169 relative 10-mer count
same,binding signal,[2],0.203 relative 10-mer count
same,binding signal,[3],0.00228 relative 10-mer count
GCTTCATACA,binding signal,[1],0.231 relative 10-mer count
same,binding signal,[2],0.318 relative 10-mer count
same,binding signal,[3],0.0018 relative 10-mer count
CCCACCCACC,binding signal,[1],0.425 relative 10-mer count
same,binding signal,[2],0.0187 relative 10-mer count
same,binding signal,[3],0.00899 relative 10-mer count
CCCTCGCCCC,binding signal,[1],0.167 relative 10-mer count
same,binding signal,[2],0.00702 relative 10-mer count
same,binding signal,[3],0.00336 relative 10-mer count
CACCCCCACC,binding signal,[1],0.308 relative 10-mer count
same,binding signal,[2],0.0129 relative 10-mer count
same,binding signal,[3],0.0102 relative 10-mer count
CCACCACCCG,binding signal,[1],0.131 relative 10-mer count
same,binding signal,[2],0.00564 relative 10-mer count
same,binding signal,[3],0.00467 relative 10-mer count
CCCCACACCC,binding signal,[1],0.274 relative 10-mer count
same,binding signal,[2],0.01 relative 10-mer count
same,binding signal,[3],0.00443 relative 10-mer count
CCCCCCAGCC,binding signal,[1],0.118 relative 10-mer count
same,binding signal,[2],0.00505 relative 10-mer count
same,binding signal,[3],0.00228 relative 10-mer count
CCCCCCCGAC,binding signal,[1],0.115 relative 10-mer count
same,binding signal,[2],0.00408 relative 10-mer count
same,binding signal,[3],0.00288 relative 10-mer count
CCCGACCCCC,binding signal,[1],0.178 relative 10-mer count
same,binding signal,[2],0.00628 relative 10-mer count
same,binding signal,[3],0.00144 relative 10-mer count
